# Bioassay records: PubChem, The Scripps Research Institute Molecular Screening Center
# NCOA1 inh – inhibits human SRC1 coactivator; Q15788; HEK293 GAL4-SRC1 luciferase reporter, luminescence; inhibition, % at 3.6 µM; actives 0.12% (n = 360,000); AID 588354;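 active = inhibition above the campaign mean plus 3 SD, with each screening campaign given its own cutoff, cut at about 60% in these data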;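 note: 0% = DMSO treated cells and 100% = gossypol at 36 µM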
# LRH-1 inv ag – suppresses constitutive activity of human LRH-1 | HEK293T StAR-luciferase reporter, LRH-1 transfected, 24 h | inhibition, % at 3.6 µM | actives 0.13% (n = 360,000) | AID 602396;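 active = inhibition above the mean inhibition of all tested compounds plus 3 SD, cut at about 73% in these data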;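 note: 0% = DMSO wells and 100% = reporter-only cells lacking LRH-1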
# NCOA2 inhibitor – inhibits human steroid receptor coactivator 2; inhibition, % at 9 µM; AID 651957; actives 0.17% (n = 370,000); HEK293 GAL4-SRC2 luciferase reporter, luminescence; Q15596;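 active = inhibition above the mean inhibition of all tested compounds plus 3 SD, set per campaign, cut at about 52% in these data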;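 note: 0% = DMSO treated cells and 100% = cells given Gossypol at 36 µM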
# COUP-TFII inh – inhibitors of human COUP-TFII (NR2F2). HEK293T NGFI-A luciferase reporter, luminescence. inhibition, % at 8.6 µM. actives 0.7% (n = 370,000). AID 686940;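 active = inhibition above a per-plate cutoff, mean inhibition of test wells between control levels plus 3 SD, cut at about 38% in these data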;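 note: cells cotransfected with COUP-TFII expression vector driving the NGFI-A reporter; 0% = median of COUP-TF2 test wells and 100% = reporter-only cells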
# Target sequence (P24468 whole entry, looked up): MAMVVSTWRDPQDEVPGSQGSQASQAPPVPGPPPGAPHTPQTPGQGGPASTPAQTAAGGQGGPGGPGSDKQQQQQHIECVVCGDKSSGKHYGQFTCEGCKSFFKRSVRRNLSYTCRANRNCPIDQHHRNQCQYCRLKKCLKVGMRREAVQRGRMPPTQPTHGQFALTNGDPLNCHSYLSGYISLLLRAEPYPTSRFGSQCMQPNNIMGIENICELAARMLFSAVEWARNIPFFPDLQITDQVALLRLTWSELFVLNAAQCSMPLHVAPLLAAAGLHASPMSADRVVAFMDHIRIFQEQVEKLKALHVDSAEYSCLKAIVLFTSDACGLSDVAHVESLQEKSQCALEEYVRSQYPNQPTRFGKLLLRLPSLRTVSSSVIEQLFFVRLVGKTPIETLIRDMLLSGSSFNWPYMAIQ
# GalR3 antag – antagonists of human GalR3. HEK293 GalR3-CNG cAMP membrane potential fluorescence; galR3 body fused to GalR1 C-terminus. actives 0.44% (n = 360,000). O60755. inhibition, % at 3 µM;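 active = inhibition above the screen-wide average plus 3 SD, cut at about 13% in these data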;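 note: forskolin and galanin both at EC90 stimulate the cells; cAMP rise reported by CNG channel membrane potential dye signal; 0% = forskolin plus galanin with DMSO and 100% = forskolin alone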
# NCOA3 inh – inhibits human SRC3 coactivator | Q9Y6Q9 | HEK293 GAL4-SRC3 luciferase reporter, luminescence | AID 588352 | actives 0.17% (n = 360,000) | inhibition, % at 3.6 µM;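 active = inhibition above a per-campaign cutoff, the mean of all compounds plus 3 SD, cut at about 60% in these data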;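 note: 0% = DMSO-treated cells and 100% = gossypol-treated cells at 36 µM; higher means less SRC3-driven luciferase light from the GAL4 reporter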
# Active calls of the source: *; · = no result given. Hits are enriched below; roughly 1.1% of the tested compounds scored in any of these assays.
SMILES,NCOA1 inh,LRH-1 inv ag,NCOA2 inhibitor,COUP-TFII inh,GalR3 antag,NCOA3 inh
Cc1ccc(CN2CCCCC(NC(=O)c3ccc(F)cc3)C2=O)cc1 (stereo unspecified),·,·,-2.2,-1.4,·,·
CN(C)CCNc1ccc(CO)c2sc3ccc(O)cc3c(=O)c12,79.2*,67.8,-203.2,-85.4,-2.1,28.3
COc1ccc2[nH]c3c(c2c1)CCNC3=O,52.9,36.5,31.1,16.4,0.7,65.3*
CCCOc1ccc(C(=O)Nc2cccnc2)cc1,-95.5,-97.9,-38.6,-23.9,-10.8,-104.9
O=C(COc1ccc(S(=O)(=O)NC2CCCCC2)cc1)N1CCN(c2cccc(Cl)c2)CC1,7.5,15.8,24.5,57.2*,-5.9,25.7
O=S1(=O)c2ccc(Br)cc2OC[C@@H](Cc2ccccc2)N1Cc1cn(Cc2ccc(Cl)cc2)nn1,·,·,15.4,-6.6,·,·
CCOC(=O)C1(CCOc2ccccc2)CCN(Cc2ccc(OC)c(O)c2)CC1,-15.6,10.0,-11.9,-2.3,3.7,4.3
O=C(/C=C/c1cccnc1)c1ccc([N+](=O)[O-])cc1,-17.6,3.2,-0.5,7.0,-3.9,16.0
COC(=O)C1=C(C)N(Cc2cccc(C(F)(F)F)c2)C(=NCC2CC2)NC1c1cccc(C(F)(F)F)c1 (stereo unspecified),·,·,-5.1,10.8,-2.2,·
O=C(NCCc1ccccc1Cl)[C@@H]1CCCN1C(=O)[C@H](Cc1cccnc1)NC(=O)N1CCOCC1,·,·,4.3,6.5,-2.3,·
O=C(COCc1ccncc1)N1CCN(c2ccc(F)cc2Cl)CC1,·,·,12.5,22.4,·,·
CCN(CC)c1ccc(/C=N/NC(=O)c2c(Cl)cnn2C)c(O)c1,21.9,42.2,13.4,-33.1,-1.3,75.8*
Cc1nccn1CCCNC(=O)c1nc(Cn2cc([N+](=O)[O-])cn2)no1,8.2,-0.6,6.7,7.4,12.7*,13.4
CC(=O)C1=C(c2ccc(Br)cc2)C(=O)c2ccccc2C1=O,90.8*,85.1*,70.3*,71.3*,-2.0,91.7*
C=CCN1[C@H](C#N)[C@@H](c2ccc(C#Cc3cccc(OC)c3)cc2)[C@H]1CO,·,·,8.1,11.2,·,·
COC(=O)[C@]12C[C@H](CC(=O)NCCCN3CCCC3=O)C(=O)N(Cc3ccco3)C1=C[C@H](C(C)C)O[C@@H]2C1CC1,·,·,29.8,8.0,·,·
CCOC(=O)[C@]12CCCC=C1N(Cc1ccc(OC)cc1)C(=O)[C@@H]2CC(=O)N1CCN(C(=O)c2ccco2)CC1,·,·,3.4,4.1,·,·
CCOC(=O)Cn1cc(CN2C(C(=O)OC)CN(Cc3ccccc3)CCS2(=O)=O)nn1 (stereo unspecified),·,·,-1.5,-1.4,·,·
CN(Cc1cnc2nc(N)nc(N)c2n1)c1ccc(C(=O)NC(CCC(=O)O)C(=O)O)cc1C(F)(F)F (stereo unspecified),66.6*,44.6,-16.4,-20.4,-4.8,72.5*
CN(Cc1ccccc1Cl)C(=O)CN1C(=O)C2(OCCCO2)c2ccccc21,·,·,-36.1,19.6,·,·
O=C(/C=C/c1ccccc1)CCN1CCOCC1,-41.3,-14.9,-7.7,-5.8,-5.2,-4.3
CC(C)N1CCCCC(NC(=O)c2cccc(F)c2)C1=O (stereo unspecified),·,·,-24.9,-21.6,·,·
COc1ccc(S(=O)(=O)N2CCOCC2)cc1NC(=O)CCNC(=O)c1ccc(Br)cc1,44.3,82.5*,56.9*,-6.2,-5.2,31.3
Cc1cc(C=C2C(=O)c3ccccc3C2=O)c(C)n1-c1ccccc1,2.3,-7.3,2.7,-0.3,-2.8,85.0*
O=C(O)CCSc1nnc(-c2ccc3c(c2)OCO3)o1,16.2,-1.5,69.6*,26.9,-0.9,10.5
CCOC(=O)c1ccc(N=CC2=C(O)CC(C)(C)CC2=O)cc1,-8.5,-21.4,3.5,-11.5,6.5,4.4
COCC(=O)N(C)[C@H]1C[C@H]2c3[nH]c4c(-c5ccc6c(c5)OCO6)cccc4c3CCN2C(=O)[C@H]1[C@H](C)O,·,·,11.6,-7.0,·,·
